Screen size: about 29,000 compounds; fewer than 10 were called active. How the calls were made is not given here. Only a sample is shown.

44 compounds from PubChem BioAssay AID2316 (Broad Institute, 2010) can be followed below.

This assay can be described thus: reversal of PD-1 mediated T-cell inhibition, primary screen, luminescence, primary human CD4 T cells, PD-L1 beads (AID 2316).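 Further: 0% = median vehicle wells and 100% = positive control.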 The note with it: CellTiter-Glo 96 h, active compounds read high. A general note: ATP-based viability assays read luminescence as a measure of living cells.
With `O=C1OC(c2ccc(-c3ccccc3)cc2)=N/C1=C\c1ccco1`, the activation was 1.56% (inactive).

In the case of `C/C=C/c1ccc(OCCCSc2nc(C)cc(=O)[nH]2)c(OC)c1`, the activation was 2.94% (inactive).

Regarding `C[C@H]1CN([C@@H](C)CO)C(=O)Cc2cc(NC(=O)Nc3ccc4c(c3)OCO4)ccc2O[C@H]1CN(C)Cc1ccc(C(=O)Nc2ccccc2N)cc1`, the activation is -2.39% (inactive).

Turning to `C[C@@H]1CCCCO[C@@H](CN(C)C(=O)C2CCCCC2)[C@@H](C)CN([C@H](C)CO)C(=O)c2cc(NC(=O)c3ccccc3)ccc2O1`, the activation was -1.83% (inactive).

`N#Cc1cc2c(nc1SCC(=O)Nc1ccccc1C(F)(F)F)CCCCC2`: the activation is 1.79% (inactive).

Regarding `Cc1noc(C)c1NC(=O)Nc1cccc2c1O[C@@H](CN(C)C(=O)Nc1ccc(C(F)(F)F)cc1)[C@@H](C)CN([C@@H](C)CO)C2=O`, the activation is -0.0327% (inactive).

As to `C[C@H](CO)N1C[C@H](C)[C@H](CN(C)S(C)(=O)=O)Oc2ccc(NC(=O)CCCN(C)C)cc2C1=O`, the activation was 0.789% (inactive).

Turning to `C[C@H](CO)N1C[C@H](C)[C@H](CN(C)CC2CCCCC2)Oc2ccc(NC(=O)CCCCCC(=O)Nc3ccccc3N)cc2CC1=O`, the activation is -0.694% (inactive).

In the case of `Cc1cccc(NC(=O)CSc2nc3c(cc2C#N)CCCCC3)c1`, the activation was -3.01% (inactive).

For the compound `O=C(CSc1nnc(-c2ccccc2)c(-c2ccccc2)n1)Nc1ccccc1`, the activation is 1.51% (inactive).

Regarding `C[C@H]1CN([C@@H](C)CO)C(=O)c2cc(NC(=O)Cn3cnnn3)ccc2O[C@@H]1CN(C)CC1CCCCC1`, the activation was 1.73% (inactive).

In the case of `CCCC1CCC(c2ccc(OC(=O)c3ccco3)cc2)CC1` (centres undefined), the activation was -0.337% (inactive).

In the case of `CC(=O)c1c(C)nn(CC(O)COc2ccc3cc(Br)ccc3c2)c1C` (centres undefined), the activation is -6.98% (inactive).

For `O=C(Nc1ccc(C(=O)OCc2cccc(C(=O)c3ccccc3)c2)cc1)c1ccccc1`, the activation is -0.837% (inactive).

For `O=C(CSc1n[nH]c(-c2ccncc2)n1)Nc1ccccc1F`, the activation is 2.95% (inactive).

Turning to `Cc1ccc(NC(=O)CN2C(=O)/C(=C\c3ccccc3)SC2=S)cc1`, the activation is 1.06% (inactive).

For the compound `COC(=O)C1=C(C)NC2=C(C(=O)CC(C)(C)C2)C1c1ccncc1` (centres undefined), the activation was -0.541% (inactive).

For `C[C@@H]1CN([C@@H](C)CO)C(=O)c2cccc(NS(=O)(=O)c3cccs3)c2O[C@@H]1CN(C)CC1CC1`, the activation was 1.15% (inactive).

For `C[C@@H]1CN([C@H](C)CO)C(=O)c2cccc(NC(=O)Nc3ccccc3)c2O[C@H]1CN(C)S(C)(=O)=O`, the activation is 0.424% (inactive).

For `C[C@H]1CN([C@@H](C)CO)C(=O)Cc2cc(NC(=O)Nc3cccc4ccccc34)ccc2O[C@@H]1CN(C)S(=O)(=O)c1cn(C)cn1`, the activation is -0.329% (inactive).

Regarding `CC(C)Cc1ccc(/C=C/C(=O)N2CCCC2)cc1`, the activation was -1.3% (inactive).

Regarding `C[C@H]1CN([C@@H](C)CO)C(=O)c2cccc(NC(=O)C3CC3)c2O[C@@H]1CN(C)S(=O)(=O)c1ccc(F)cc1`, the activation was -0.218% (inactive).

For `COc1ccc(CN(C)C[C@H]2Oc3c(NS(=O)(=O)c4ccc(C)cc4)cccc3C(=O)N([C@@H](C)CO)C[C@@H]2C)cc1`, the activation was -1.26% (inactive).

As for `COc1ccc(CN(C)C[C@@H]2Oc3ccc(NS(=O)(=O)c4ccc(F)cc4)cc3C(=O)N([C@@H](C)CO)C[C@@H]2C)cc1`, the activation was -1.17% (inactive).

As to `N#Cc1c(SCC(=O)Nc2ccc(F)cc2Cl)nc2c(c1C(F)(F)F)CCCCC2`, the activation was 0.417% (inactive).

Regarding `CC(=O)NCCc1nc2cc(NC(=O)c3ccccc3)ccc2n1C`, the activation is 2.35% (inactive).

Regarding `C[C@@H]1CN([C@@H](C)CO)C(=O)c2cc(NC(=O)CCCN(C)C)ccc2O[C@@H]1CN(C)Cc1ccncc1`, the activation was 0.414% (inactive).

For `CCOc1ccc(NC(=O)C(C)Sc2nnc(C)n2-c2ccccc2)cc1` (centres undefined), the activation was -0.74% (inactive).

With `C[C@@H]1CCCCO[C@@H](CN(C)C(=O)NC2CCCCC2)[C@@H](C)CN([C@H](C)CO)C(=O)c2cc(NC(=O)CCC(F)(F)F)ccc2O1`, the activation is -0.155% (inactive).

As to `COc1cc(OC)cc(C(=O)N2CCN=C2c2ccccc2)c1`, the activation was 0.604% (inactive).

As for `C[C@@H]1CN([C@@H](C)CO)C(=O)c2cc(NC(=O)Cc3ccccc3)ccc2O[C@H]1CN(C)Cc1ccc(Cl)c(Cl)c1`, the activation was -0.482% (inactive).

For `Cc1ccccc1N=C(N)N=C(N)N`, the activation was -0.656% (inactive).

With `C[C@@H]1CCCCO[C@H](CN(C)C(=O)C2CCCCC2)[C@@H](C)CN([C@H](C)CO)C(=O)c2cc(NC(=O)C3CCCCC3)ccc2O1`, the activation is -3.28% (inactive).

Regarding `CC(=O)c1cccc(NC(=O)CN(C)S(=O)(=O)c2ccc3ccccc3c2)c1`, the activation is 0.81% (inactive).

On to `COc1ccccc1-n1c(N)cc(=O)nc1SCC(=O)Nc1ccc(Br)cc1`, for which the activation is 1.16% (inactive).

For `C[C@H](CO)N1C[C@H](C)[C@H](CN(C)S(=O)(=O)c2cccs2)Oc2ccc(NC(=O)Nc3ccccc3)cc2C1=O`, the activation is -1.39% (inactive).

For `Cc1ccc(-c2noc(CSc3nnc(-c4cccs4)n3C)n2)cc1`, the activation was 0.512% (inactive).

Turning to `Cc1ccc(C)c(OCC(=O)Nc2ccccc2C#N)c1`, the activation is -3.9% (inactive).

`COc1ccc(S(=O)(=O)N(C)C[C@@H]2Oc3ccc(NS(=O)(=O)c4ccc(Cl)cc4)cc3C(=O)N([C@H](C)CO)C[C@H]2C)cc1`: the activation is -2.88% (inactive).

For the compound `O=C(OCC1OC(Oc2ccc(O)cc2COC(=O)C2(O)C(O)CCC(O)C2O)C(O)C(O)C1O)c1ccccc1` (centres undefined), the activation was -1.74% (inactive).

`C[C@@H]1CN([C@@H](C)CO)C(=O)c2cccc(NS(=O)(=O)c3ccc(Cl)cc3)c2O[C@@H]1CN(C)C(=O)Nc1ccccc1`: the activation was -0.568% (inactive).

With `C[C@@H]1CN([C@H](C)CO)C(=O)Cc2cc(NC(=O)Cn3cnnn3)ccc2O[C@H]1CN(C)Cc1ccc(Cl)c(Cl)c1`, the activation was 1.08% (inactive).

On to `C[C@@H]1CN([C@@H](C)CO)C(=O)c2cccc(NS(=O)(=O)c3ccc(F)cc3)c2O[C@@H]1CN(C)Cc1ccc(C(=O)O)cc1`, for which the activation was 1.83% (inactive).

For `C[C@H]1CN([C@@H](C)CO)C(=O)c2cc(NS(=O)(=O)c3cccs3)ccc2O[C@@H]1CN(C)C(=O)Nc1cccc2ccccc12`, the activation was -0.392% (inactive).
